GLP-1R inv ag – acts as inverse agonist at human GLP-1 receptor; P43220; 410,000 compounds, 1.6% hits; HEK293 GLP-1R CRE-luciferase, luminescence, 24 h; GLP-1R form is constitutively active; AID 624417; Potency, µM (highest dose often 38.3 µM), most hits filed as inhibitors; also: nearly all actives have a fitted effect of over 55% in size
Target sequence (P43220 whole entry, looked up): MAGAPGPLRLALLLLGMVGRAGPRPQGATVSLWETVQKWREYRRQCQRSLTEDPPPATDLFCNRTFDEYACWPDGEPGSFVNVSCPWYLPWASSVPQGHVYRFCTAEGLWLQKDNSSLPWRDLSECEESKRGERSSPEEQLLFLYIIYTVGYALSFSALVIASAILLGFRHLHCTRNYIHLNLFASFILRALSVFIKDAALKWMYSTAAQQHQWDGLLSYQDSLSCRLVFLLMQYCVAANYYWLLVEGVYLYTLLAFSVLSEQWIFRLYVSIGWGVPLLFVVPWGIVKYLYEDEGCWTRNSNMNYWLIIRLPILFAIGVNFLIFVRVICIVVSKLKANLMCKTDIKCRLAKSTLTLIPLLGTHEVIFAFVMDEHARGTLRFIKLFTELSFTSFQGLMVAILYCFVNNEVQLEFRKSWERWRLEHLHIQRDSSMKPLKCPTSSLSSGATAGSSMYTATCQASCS
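Using stably transfected HEK293 (constitutively active GLP-1R, cAMP-luciferase reporter), compounds were incubated 24 hr and luciferase measured by luminescence.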
TRHR enhancer-1 – TRH receptor (human) allosteric enhancement; 360,000 compounds, 0.66% hits; enhancement, % at 2 µM; TRHR cells, fluo-8 calcium fluorescence, EC20 TRH enhancement; in the data active = enhancement above about 30%
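TRHR-expressing cells loaded with fluo-8 calcium dye were read kinetically (ex 480/em 530) during compound addition, then stimulated with an EC20 of TRH (10 nM final). Enhancement of the Gq-mediated intracellular calcium response was scored.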
TRHR agonist-1 – agonists of human TRH receptor. P34981. TRHR cells, calcium flux fluo-8, FDSS agonist mode. activation, % at 2 µM. 360,000 compounds, 0.18% hits; in the data active = activation above about 30%
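Fluo-8-loaded TRHR cells; 10 s baseline, compound added, kinetic Ca2+ fluorescence read 1/s, agonist mode.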
HEK293 tox – cytotoxic in the GLP-1 receptor inverse agonist counter-screen | HEK293 cAMP-luciferase reporter cells, luminescence, 24 h | Potency, µM (titrated, usually from 38.3 µM), actives largely listed as inhibitors | 410,000 compounds, 0.13% hits | AID 624418;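 also: loss of luciferase light is scored as toxicity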
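Compound-treated cells are incubated 24 hr at 37 deg C under 5% CO2 after a 12 hour attachment period, then luciferase detection reagent is added and luminescence is measured following 12 min at room temperature; lowered signal indicates toxicity.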
GLP1R ag – activates the human GLP-1 receptor; P43220; 380,000 compounds, 0.007% hits; AID 624172; Potency, µM (series often up to 45.6 µM), usual class: activators; HEK293 GLP-1R CRE-luciferase, luminescence, 4-6 h; cells express a hypersensitive GLP-1R form
PTHR1 agonist – activates the human parathyroid hormone receptor PTHR1 | Q03431 | HEK293 GP2 PTHR1 cells, GloSensor cAMP luminescence, 1 h | Potency, µM (series often up to 115 µM), usual class: activators | 410,000 compounds, 0.075% hits | AID 743266; also: nearly all actives have a fitted effect of over 55% in size
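HEK-293-derived GP2 cells expressing PTHR1 and a GloSensor cAMP reporter, 3,000/well, plated overnight, given luciferin plus IBMX (each 0.5 mM as added) for 1 h at 37 °C, then compound for 1 h at 37 °C. Luminescence was read after 15 min at room temperature.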
TRHR enhancer-2 – confirmation of human TRH receptor allosteric enhancers. 970 tested, under 10 active. activity change, negative = inhibition, % at 46.1 µM. TRH receptor cell assay, enhancer confirmation qHTS. shares compounds with TRHR enhancer-1;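 also: compound effect scored on response to added TRH at EC20 of 10 nM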
TRHR agonist-2 – confirmation of human TRH receptor agonists; 970 compounds, 8% hits; shares compounds with TRHR enhancer-1; Potency, µM (titrated, usually from 46.1 µM), actives largely listed as activators; TRHR-expressing cells, agonist activation read-out; AID 493078; also: nearly all actives have a fitted effect of over 75% in size
A number is an active result; . = inactive; ? = inconclusive; / = not tested or not shown. Compounds with a hit are over-represented: about 2.4% of the library has one in this group of screens. Unless noted, calls follow the shape of the dose curve; as a rule, active = well fitted curve in the direction sought with a large enough effect; inconclusive = small, poorly fitted or top-dose-only effect, or another doubt; inactive = no such curve, though single readings can be large; an effect the other way counts as inactive or inconclusive.

SMILES | GLP-1R inv ag | TRHR enhancer-1 | TRHR agonist-1 | HEK293 tox | GLP1R ag | PTHR1 agonist | TRHR enhancer-2 | TRHR agonist-2
CCCCCn1c(SCc2ccncc2)nc2cc(C(=O)NCc3ccco3)ccc2c1=O | . | . | . | . | . | . | / | /
c1ccc(Oc2ccc(-c3ccnc4ncnn34)cc2)cc1 | . | 48.0 | . | . | . | . | . | .
COc1ccc(OC)c(C(c2c(C)[nH][nH]c2=O)c2c(C)[nH][nH]c2=O)c1 | . | 49.7 | . | . | . | . | . | .
Cc1cnc(C(=O)OCC(=O)c2cc(C)n(CCc3ccc(F)cc3)c2C)cn1 | . | / | / | . | . | . | / | /
O=C(CSc1ccc(-c2ccc(F)cc2)nn1)N1CCOCC1 | . | 49.7 | . | . | . | . | . | .
CC1(C)CC(=O)C(C=Nc2ccc(O)c(N=CC3=C(O)CC(C)(C)CC3=O)c2)=C(O)C1 | . | . | . | . | . | . | / | /
CN1CCN(NC(=O)c2cn(-c3ccccc3)nc2-c2cccs2)CC1 | . | . | . | . | . | . | / | /
C#CCNC(=O)C[C@@H]1C[C@@]2(C(=O)OC)CC(C)(C)CC=C2N(Cc2cccc3ccccc23)C1=O | ? | / | / | . | / | . | / | /
N#CNC(=Nc1cccc(F)c1)SCc1ccccc1F | . | . | . | . | . | . | / | /
NC(=S)N/N=C/c1cccc(/C=N/NC(N)=S)c1 | . | . | . | . | . | . | / | /
CCOc1ccccc1-c1c2cc(O)c(=O)cc-2oc2cc(O)c(O)cc12 | ? | . | 30.7 | ? | . | . | . | 0.731µM
CCCCSc1nc2c(cnn2-c2ccc(Cl)cc2)c(=O)[nH]1 | . | 41.5 | . | . | . | . | . | .
NS(=O)(=O)c1ccc(NC(=O)CSC2CCCCC2)cc1 | . | 45.1 | . | . | . | . | . | .
O=c1[nH][nH]c2c1C(c1cccc(C(F)(F)F)c1)OC(CCc1ccccc1)C2 (configuration not stated) | ? | / | / | . | . | . | / | /
Cc1ccc(C(=O)Cc2ccccc2)c(O)c1 | . | / | / | . | . | . | / | /
Cc1cc(C)cc(OCC(O)CN2CCN(Cc3ccc4c(c3)OCO4)CC2)c1 (configuration not stated) | 2.24µM | 43.7 | . | . | . | . | . | .
O=C(Cn1cc(C(F)(F)F)ccc1=O)N1CCc2ccccc2C1 | . | . | . | . | . | . | / | /
COc1ccccc1NC1=C(Cl)C(=O)N(C2CCCCC2)C1=O | ? | 45.8 | . | . | . | . | . | .
O=c1ccc2cc3c4c(c2o1)CCCN4CCC3 | . | . | 47.4 | . | . | . | ? | 20.6µM
CCN1C(=O)N/C(=C/c2ccc(Sc3ccc(C)cc3)o2)C1=O | . | 54.1 | . | . | . | . | . | .
O=C(c1cc2ccccc2oc1=O)N1CCCCCCC1 | . | 56.4 | . | . | . | . | . | .
O=C1c2ccccc2-c2onc3ccc(N4CCCC4)c1c23 | . | . | 54.3 | ? | . | . | . | ?
O=c1cc2oc3cc(O)c(O)cc3c(-c3ccccc3O)c-2cc1O | . | . | 46.8 | . | . | . | . | 10.3µM
CCC1(c2ccc(F)cc2)NC(=O)N(CC(=O)N2CCN(S(=O)(=O)c3ccc(Cl)cc3)CC2)C1=O (configuration not stated) | ? | . | . | . | . | . | / | /
COc1ccccc1CNC(=O)c1ccc(OC(F)F)c(OC)c1 | . | 51.5 | . | . | . | . | . | .
SMILES | GLP-1R inv ag | TRHR enhancer-1 | TRHR agonist-1 | HEK293 tox | GLP1R ag | PTHR1 agonist | TRHR enhancer-2 | TRHR agonist-2
C[C@@]12CCC3[C@@](CCC4[C@@]3(C)CCC[C@@]4(C)C(=O)Nc3ccc(Cl)cc3)(CC1=O)C2 (some centres not stated) | . | . | . | . | . | . | / | /
S=C(Nc1ccc(Br)cc1)N1CCCC1 | . | 41.3 | . | . | . | . | . | .
CC(C)CC(=O)NC(=S)N1CCCCCC1 | . | 42.2 | . | . | . | . | ? | .
N#Cc1ccccc1OCc1nnc(-c2ccccc2Br)o1 | . | 44.0 | . | . | . | . | . | .
O=C(NCCCN1CCOCC1)c1ccc2c(c1)N(Cc1cccc(Cl)c1)C(=O)c1ccccc1S2 | . | . | . | . | / | . | / | /
C/C(=N/Nc1ccc([N+](=O)[O-])cc1)c1ccc(C)cc1C | . | . | . | . | . | . | / | /
CC1(C)CC(=O)C(C=Nc2ccc(C(=O)c3ccccc3)cc2N=CC2=C(O)CC(C)(C)CC2=O)=C(O)C1 | ? | . | . | . | . | . | . | .
CCOC(=O)c1cc(-c2csc(-c3ccc(C(C)(C)C)cc3)n2)on1 | . | 44.3 | . | . | . | . | . | .
Cc1cccc(NC(=O)CC(=O)Nc2cccc(C)c2)c1 | ? | . | . | . | . | . | / | /
S=C(Nc1ccc(Cl)cc1)N1CCCCC1 | . | . | . | . | . | . | / | /
COc1cc(C(=O)NCc2ccccc2)ccc1OC(F)F | . | . | . | . | . | . | / | /
Cc1ccc2c(CC(=O)OCC(=O)N(CC(C)C)c3c(N)n(Cc4ccccc4)c(=O)[nH]c3=O)coc2c1 | ? | 49.2 | . | . | . | . | . | ?
O=C(N/N=C/c1cccs1)c1c[nH]c2ccccc12 | . | . | . | . | . | . | / | /
NC(=O)c1c(NC(=O)CN2CCOCC2)sc2c1CCC2 | . | 66.4 | . | . | . | . | . | .
COc1ccccc1NC(=O)COn1nnc2ccc(S(=O)(=O)N3CCOCC3)cc21 | . | 59.3 | . | . | . | . | . | .
CC1=C(C(=O)OCC(C)C)C(c2cc3c(cc2Br)OCO3)NC(=O)N1C (configuration not stated) | ? | 52.7 | . | . | . | . | . | ?
Cc1nn(C)c(C(=O)NC(=S)Nc2ccccc2Br)c1Cl | . | . | 75.5 | ? | . | . | . | 13µM
CCOC(=O)c1cnc2c(C)cccc2c1NCCCN1CCOCC1 | . | . | . | . | . | . | / | /
N#Cc1ccccc1S(=O)(=O)N1CCN(C(=O)C2COc3ccccc3O2)CC1 (configuration not stated) | . | 54.1 | . | . | . | . | . | ?

Screening data from PubChem.
